Screening data as filed in PubChem BioAssay.
JMJD2A Tudor – JMJD2A Tudor domain (human) inhibition; O75164; AlphaScreen JMJD2A-Tudor / H3K4me3 peptide binding; Potency, µM (doses to about 114 µM), for inactives: at the highest dose activity change, negative = inhibition, usual class: inhibitors; 390,000 compounds, 4.4% hits; AID 504339; note: % is set by controls: 0 for no effect and ±100 for the full control effect; nearly all actives have a fitted effect of over 50% in size
HP1b binding inh – inhibitors of HP1-beta chromodomain binding to methylated histone tails; AID 540317; Potency, µM (top dose mostly 114 µM), without a hit: top-dose activity change, negative = inhibition, hits mostly inhibitors; AlphaScreen HP1-beta / biotin-H3K9me3 peptide binding; 390,000 compounds, 0.56% hits; P83916; note: nearly all actives have a fitted effect of over 70% in size
Target sequence (P83916 whole entry, looked up): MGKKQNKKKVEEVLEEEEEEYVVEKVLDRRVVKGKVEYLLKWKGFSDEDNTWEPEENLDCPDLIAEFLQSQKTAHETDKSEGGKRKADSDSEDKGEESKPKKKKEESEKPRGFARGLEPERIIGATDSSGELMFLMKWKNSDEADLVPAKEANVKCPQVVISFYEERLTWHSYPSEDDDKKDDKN
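HP1-beta protein (50 nM final) preincubated 30 min at room temperature with biotinylated H3(1-18)K9me3 peptide (50 nM) in PBS pH 7.4, 0.01% Tween-20, then compound added for 30 min. AlphaScreen streptavidin donor/nickel chelate acceptor beads (10 ug/mL final), 30 min dark, luminescence read.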
G9a block – blocks human histone lysine methyltransferase G9a | Q96KQ7 | G9a H3K9 monomethylation, AlphaScreen, 2 h | Potency, µM (doses to about 102 µM), without a hit: at the top dose activity, negative = inhibition, actives largely listed as inhibitors | 350,000 compounds, 8.8% hits; note: % is set by controls: 0 for no effect and ±100 for the full control effect; nearly all actives have a fitted effect of over 75% in size
Target sequence (Q96KQ7 913-1193 limits assumed): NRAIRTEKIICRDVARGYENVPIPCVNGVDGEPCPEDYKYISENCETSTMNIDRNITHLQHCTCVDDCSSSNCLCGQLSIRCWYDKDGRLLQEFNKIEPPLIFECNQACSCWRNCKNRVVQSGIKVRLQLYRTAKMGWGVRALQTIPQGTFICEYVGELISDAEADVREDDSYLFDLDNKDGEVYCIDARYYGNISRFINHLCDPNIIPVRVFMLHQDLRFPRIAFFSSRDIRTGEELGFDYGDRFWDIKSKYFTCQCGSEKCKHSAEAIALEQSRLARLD
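Chemiluminescent proximity detection of H3K9 monomethylation, read after 10 min bead incubation in the dark. Reaction: 20 nM G9a, 500 nM biotin-H3K9 peptide, 20 uM SAM cofactor, 2 h, room temperature, following 15 min enzyme-compound preincubation.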
BAZ2B block – inhibitors of human BAZ2B bromodomain. AlphaScreen BAZ2B-H3K14Ac peptide displacement. 360,000 compounds, 4.4% hits. Potency, µM (top dose mostly 114 µM), for the others: at the top dose activity change, negative = inhibition, most hits filed as inhibitors; note: % is set by controls: 0 for no effect and ±100 for the full control effect; nearly all actives have a fitted effect of over 60% in size
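BAZ2B (50 nM) with biotin-H3(5-23)K14Ac peptide (50 nM) in PBS pH 7.4, 0.01% Tween-20, preformed 30 min, then compound 30 min at room temperature; top concentration 110uM. AlphaScreen streptavidin donor/nickel chelate acceptor beads (10 ug/mL final), 20 min dark, signal read.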
Sfp PPTase inh – blocks B. subtilis Sfp PPTase activity. Q9F4F7. Biochemical Sfp PPTase activity, qHTS. Potency, µM, inactives show largest response in the series, negative = inhibition, usual class: inhibitors. 310,000 compounds, 3.5% hits. AID 1490;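 note: the enzyme is Sfp with the accession as filed and its product quenches rhodamine fluorescence; 0% = enzyme reaction without inhibitor and -100% = no enzyme wells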
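Step 1, compound plus 15 nM Sfp-PPTase, 15 min, room temperature. Step 2, add rhodamine-CoA (5 uM) and BHQ-2-YbbR (12.5 uM). Step 3, read 525/598 nm fluorescence at 0 and 30 min.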
An asterisk follows results filed as active; ? = inconclusive; . = not tested or not shown; [ ] = remark or other dose. A selection: hits, their analogues and other compounds. The true share with any hit is near 12%. Calls come from the whole dose curve; as a rule, active = well fitted curve in the direction sought with a large enough effect; inconclusive = small, poorly fitted or top-dose-only effect, or another doubt; inactive = no such curve, though single readings can be large; an effect the other way counts as inactive or inconclusive. Potency is the fitted concentration of half-maximal effect.

SMILES	JMJD2A Tudor	HP1b binding inh	G9a block	BAZ2B block	Sfp PPTase inh
CC(C)C[C@@H]1NC(=O)[C@H](CO)NC(=O)c2cc([N+](=O)[O-])cc(I)c2OCC[C@@H](C(N)=O)NC1=O	-9%	28%	40µM*	-32%	33%
CC(=O)NCc1ccc(C(=O)CCl)cc1	-5%	74%	?	.	10%
CCOc1cc(N2CCOCC2)c(OCC)cc1NC(=O)CN1CCN(Cc2ccc3c(c2)OCO3)CC1	-35%	-5%	14%[12.7 µM]	-24%	10%
O=C(NCc1ccccn1)C(=O)NCc1ccccn1	-6%	53%	-6%	29%	56µM*
Cc1c(Cl)cccc1NC(=O)Nc1c[nH]c(=O)[nH]c1=O	-16%	26%	1%[59 µM]	-7%	.
Cc1cc(C(C)(C)C)ccc1OCCN1CCCC1	8.9µM*	-56%	32µM*	?	-13%
COc1ccc(C(=O)NCC(c2ccc3c(c2)OCO3)N2CCN(c3ccc(OC)cc3)CC2)cc1 (configuration not stated)	?	2%	6.3µM*	?	.
CC(C)(C)OC(=O)N1CCN(c2ccc(NC(=O)c3ccco3)cc2)CC1	5%	18%	-2%	-23%	9%
O=[N+]([O-])c1ccc(Cl)c(CN2CCN(c3ncccn3)CC2)c1	?	-1%	71µM*	?	-11%
CCOc1ccccc1NC1=C(Cl)C(=O)N(c2ccc(OC)cc2)C1=O	?	-5%	?	?	-22%
NNC(=O)c1cccc(Cn2cc(Br)c([N+](=O)[O-])n2)c1	3%	55%	40µM*	-23%	-12%
CCOC(=O)c1cc(C#N)c(SC)nc1C	16%[57.1 µM]	56%	.	11%	17%
CC(C)c1ccccc1NC(=O)CNCCc1ccc(C(F)(F)F)cc1	14µM*	?	-9%[12.7 µM]	45µM*	79µM*
CC1CCC2(CC1)NC(=O)N(CC(=O)NC(C)c1ccc(F)c(F)c1)C2=O (configuration not stated)	-6%	35%	-4%[2.33 µM]	5%	.
COc1cc(NC(=S)NCCCO)c(OC)cc1Cl	-1%	27%	28µM*	-10%	?
Oc1cc(O)c(CN2CCOCC2)cc1CN1CCOCC1	79µM*	71µM*	.	.	.
Cc1ccn2c(Nc3ccc4c(c3)OCO4)c(-c3ccco3)nc2c1	?	?	4.5µM*	-37%	.
O=C(CCl)Nc1ccc(N=Nc2ccccc2)cc1	?	1%	?	40µM*	?
CS(=O)(=O)N1CCC2(CCCN(c3ccccn3)C2)CC1	.	.	-5%[12.7 µM]	.	20%
Cc1oc(-c2ccccc2)nc1CS(=O)CC(=O)NC1CCCC1 (configuration not stated)	-18%	24%	.	-1%	-6%
O=C(N/N=C/c1ccccn1)c1ccc([N+](=O)[O-])cc1Cl	-19%	29%	-6%[0.501 µM]	-7%	50µM*
Cc1cc(C)cc(OCC(=O)OCc2nnc(-c3ccccc3)o2)c1	15%	70%	39%[59 µM]	16%	10%
Cc1oc(-c2ccc(C(=O)NCc3ccc(N(C)C)cc3)cc2)nc1COc1ccccc1	-22%	4%	-12%[59 µM]	-6%	.
C=CCc1ccc(OCCCCN2CCC(C)CC2)c(OC)c1	2.8µM*	-24%	?	?	-16%
Cc1nn(CC(=O)Nc2ccc3c(c2)OCCO3)c(C)c1[N+](=O)[O-]	-10%	24%	.	.	.
SMILES	JMJD2A Tudor	HP1b binding inh	G9a block	BAZ2B block	Sfp PPTase inh
CC1CCCN(S(=O)(=O)c2ccc(NC(=O)C3CCN(C(=O)C(C)(C)C)CC3)cc2)C1 (configuration not stated)	-6%	38%	15%[12.7 µM]	3%	.
CCc1ccc(CCC(=O)Nc2ccc(OC)cc2)o1	?	-25%	15%[59 µM]	-11%	18%
COc1ccc(N2CCN(C3(c4ccccc4)C(=O)c4ccccc4C3=O)CC2)cc1	8.9µM*	13µM*	8.9µM*	7.1µM*	.
O=c1c(-c2ccc(F)cc2)nc2cnc(N3CCOCC3)nc2n1C1CC1	.	.	11%[0.501 µM]	.	27%
COc1ccc(Cc2nc(=S)[nH][nH]2)cc1Br	-18%[57.1 µM]	?	-118%	?	35µM*
Cc1ccccc1NC(=O)CSc1nnc(Cc2cccn2C)n1-c1ccc(F)cc1	-31%	9%	?	?	-25%
